Measured values taken from PubChem BioAssay.
Active and inactive are the calls of the source. Unless noted, how the calls were made is not given here.

Columns and labels:
[1] = anti-His antibody binders, primary screen, artefact control for SMM control protein annotation, biochemical, small-molecule microarray, 635 nm fluorescence (AID 1128); conditions: anti-His Alexa647 antibody binding, higher = more signal;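 further: score merges feature fluorescence with signal-to-noise for each printed compound spot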
[2] = tested on: Human papillomavirus type 1a E7 protein (residues 1-88); assay: HPV1a E7 small-molecule binders, primary screen, biochemical, small-molecule microarray, residues 1-88, 635 nm (AID 1129); conditions: small-molecule microarray binding, fluorescence 635 nm; higher = more signal
[3] = molecular target: Focal adhesion kinase 1 (Homo sapiens) (UniProt Q05397); assay: small-molecule microarray binders of FAK, primary screen, biochemical, 635/667 nm fluorescence, BSA, DTT (AID 1130); conditions: PTK2 binding, 635 nm fluorescence, higher = more signal;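 further: composite of spot emission at 667 nm and signal to noise over triplicate slides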
Sequence of Focal adhesion kinase 1 (Homo sapiens) (Q05397 whole entry, looked up): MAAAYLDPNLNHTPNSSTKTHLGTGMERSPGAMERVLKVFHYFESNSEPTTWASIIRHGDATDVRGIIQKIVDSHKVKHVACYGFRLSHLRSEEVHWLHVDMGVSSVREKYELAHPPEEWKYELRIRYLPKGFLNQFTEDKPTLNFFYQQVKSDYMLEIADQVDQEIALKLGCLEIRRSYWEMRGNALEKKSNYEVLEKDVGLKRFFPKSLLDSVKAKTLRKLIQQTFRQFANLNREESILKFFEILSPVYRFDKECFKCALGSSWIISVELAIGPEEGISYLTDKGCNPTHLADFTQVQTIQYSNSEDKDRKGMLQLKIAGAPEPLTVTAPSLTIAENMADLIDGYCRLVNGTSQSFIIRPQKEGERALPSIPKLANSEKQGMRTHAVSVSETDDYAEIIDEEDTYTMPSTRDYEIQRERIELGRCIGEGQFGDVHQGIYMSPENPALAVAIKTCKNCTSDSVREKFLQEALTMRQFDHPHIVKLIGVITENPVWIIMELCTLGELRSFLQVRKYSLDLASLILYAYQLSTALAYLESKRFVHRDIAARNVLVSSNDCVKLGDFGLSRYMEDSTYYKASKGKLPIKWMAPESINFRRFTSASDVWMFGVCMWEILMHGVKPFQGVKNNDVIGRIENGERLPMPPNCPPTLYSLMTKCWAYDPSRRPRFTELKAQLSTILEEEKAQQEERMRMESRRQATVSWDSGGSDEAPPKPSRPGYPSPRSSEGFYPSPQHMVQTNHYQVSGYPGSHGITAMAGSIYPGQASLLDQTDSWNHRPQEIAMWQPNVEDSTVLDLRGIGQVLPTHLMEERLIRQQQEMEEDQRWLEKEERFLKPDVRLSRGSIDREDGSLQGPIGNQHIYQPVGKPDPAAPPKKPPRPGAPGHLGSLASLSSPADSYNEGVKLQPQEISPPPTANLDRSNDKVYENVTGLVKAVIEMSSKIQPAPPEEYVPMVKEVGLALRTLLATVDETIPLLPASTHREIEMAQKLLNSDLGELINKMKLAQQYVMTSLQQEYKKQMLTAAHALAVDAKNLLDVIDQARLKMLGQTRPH

[4] = tested on: Fibrinogen (Alexa647-labelled); assay: fibrinogen binders on compound microarrays, profiling panel, artefact control for SMM control-protein annotation, biochemical, small-molecule microarray, 635/667 nm fluorescence (AID 1131); conditions: fibrinogen-A647 binding fluorescence, higher = more signal;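 further: z-score merges 667 nm fluorescence with per-spot signal-to-noise over triplicate slides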
[5] = molecular target: Follistatin (Homo sapiens) (UniProt P19883); assay: follistatin binders on small-molecule microarrays, primary screen, biochemical, small-molecule microarray, 635/667 nm fluorescence (AID 1132); conditions: FST binding, 635 nm fluorescence, higher = more signal
Sequence of Follistatin (Homo sapiens) (P19883 whole entry, looked up): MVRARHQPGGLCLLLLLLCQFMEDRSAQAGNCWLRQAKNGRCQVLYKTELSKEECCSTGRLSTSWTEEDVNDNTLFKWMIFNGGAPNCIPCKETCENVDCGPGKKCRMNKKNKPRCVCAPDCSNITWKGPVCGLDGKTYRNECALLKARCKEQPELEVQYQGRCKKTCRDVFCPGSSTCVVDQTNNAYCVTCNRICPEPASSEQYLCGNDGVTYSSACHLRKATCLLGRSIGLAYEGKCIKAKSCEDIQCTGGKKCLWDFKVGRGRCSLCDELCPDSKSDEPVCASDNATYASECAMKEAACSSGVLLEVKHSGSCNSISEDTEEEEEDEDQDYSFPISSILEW

[6] = molecular target: Fibroblast growth factor 2 (Homo sapiens) (UniProt P09038); assay: FGF2 binders on small-molecule microarrays, primary screen, biochemical, small-molecule microarray, 635/667 nm fluorescence (AID 1133); conditions: small-molecule microarray binding, FGF2, fluorescence 635/667; higher = more signal
Sequence of Fibroblast growth factor 2 (Homo sapiens) (P09038 whole entry, looked up): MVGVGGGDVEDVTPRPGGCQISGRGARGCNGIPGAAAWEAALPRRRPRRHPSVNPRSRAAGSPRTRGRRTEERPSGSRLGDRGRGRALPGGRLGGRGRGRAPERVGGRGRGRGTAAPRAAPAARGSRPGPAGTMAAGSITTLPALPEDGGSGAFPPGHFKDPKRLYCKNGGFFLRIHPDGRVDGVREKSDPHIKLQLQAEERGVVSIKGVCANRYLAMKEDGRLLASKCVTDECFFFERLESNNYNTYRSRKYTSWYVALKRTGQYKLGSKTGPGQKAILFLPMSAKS

[7] = mitochondrial membrane potential change in A549 cells, profiling panel, cell-based, JC-1 fluorescence, basal, 24 h, 100 nL (AID 1138); conditions: higher = more signal;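 further: A549 lung adenocarcinoma cells under basal conditions with no added stimulus; test concentration not given here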
Lefty1 = Lefty1 binders on small-molecule microarrays, primary screen, biochemical, small-molecule microarray, 635/667 nm fluorescence (AID 1139); conditions: small-molecule microarray binding, fluorescence 635/667; higher = more signal
[8] = tested on: wheat germ agglutinin (Triticum aestivum), Alexa647-labelled; assay: wheat germ agglutinin binders on compound microarrays, profiling panel, artefact control for SMM control-protein annotation, biochemical, small-molecule microarray, 635/667 nm fluorescence (AID 1140); conditions: WGA-A647 binding, 635 nm fluorescence, higher = more signal;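 further: score merges 667 nm feature emission with signal to noise over triplicate slides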
[9] = molecular target: Luciferin 4-monooxygenase (Photinus pyralis) (UniProt P08659); assay: firefly luciferase enzyme inhibitors, primary screen, biochemical, luminescence, purified enzyme, 2006 set (AID 1141); conditions: SteadyGlo luminescence, 30 min, higher = more signal, called active from +8 up or from −8 down;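 further: cell-free assay with purified firefly luciferase at 100 ng per well in PBS; test concentration not given here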
Sequence of Luciferin 4-monooxygenase (Photinus pyralis) (P08659 whole entry, looked up): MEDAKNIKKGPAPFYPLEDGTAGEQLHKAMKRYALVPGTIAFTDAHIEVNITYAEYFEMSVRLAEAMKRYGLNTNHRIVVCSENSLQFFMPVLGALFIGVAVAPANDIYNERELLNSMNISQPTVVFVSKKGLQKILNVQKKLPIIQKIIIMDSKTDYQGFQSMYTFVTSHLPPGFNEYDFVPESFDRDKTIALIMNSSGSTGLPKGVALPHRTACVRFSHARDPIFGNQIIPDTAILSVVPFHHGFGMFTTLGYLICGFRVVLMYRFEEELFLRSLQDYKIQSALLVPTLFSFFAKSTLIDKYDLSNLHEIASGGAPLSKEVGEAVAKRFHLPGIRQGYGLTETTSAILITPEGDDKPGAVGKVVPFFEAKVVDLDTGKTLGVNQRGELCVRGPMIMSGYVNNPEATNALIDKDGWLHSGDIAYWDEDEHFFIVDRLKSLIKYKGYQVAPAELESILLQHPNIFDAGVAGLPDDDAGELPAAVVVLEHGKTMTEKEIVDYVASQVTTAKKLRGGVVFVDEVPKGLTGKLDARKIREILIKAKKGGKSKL

[10] = tested on: Wnt5a (protein binding on small-molecule microarray); assay: Wnt5a binders on small-molecule microarray, primary screen, biophysical, 635/667 nm fluorescence (AID 1142); conditions: 635 nm fluorescence, higher = more signal;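 further: fluorescence read at 667 nm with signal to noise per printed feature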
[11] = cell viability in Huh7 cells, primary screen, cytotoxicity control for HCV replication inhibitor project, CellTiter-Glo luminescence, basal, 48 h (AID 1143); conditions: Huh7 HCV replicon, higher = more signal, called active from +8 up or from −8 down;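 further: Huh7 hepatoma cells carrying a hepatitis C replication reporter with no stimulus; test concentration not given here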
[12] = P. aeruginosa biofilm formation inhibitors, primary screen, PAO1 strain, BacTiter-Glo luminescence, LB-PBS (AID 1144); conditions: 12 h, higher = more signal
[13] = CREB reporter modulators without forskolin, primary screen, cell-based, PC12, CRE-LacZ reporter, unstimulated (AID 1145); conditions: no forskolin, luminescence, 4.5 h, higher = more signal, called active from +8 up or from −8 down
[14] = CREB reporter modulators under forskolin, primary screen, cell-based, PC12, CRE-LacZ reporter, forskolin-stimulated (AID 1146); conditions: luminescence, 4.5 h, higher = more signal, called active from +8 up or from −8 down;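 further: PC12 cells with 6xCRE LacZ reporter stimulated by forskolin 10 µM; beta-galactosidase reporter signal reflecting CREB driven transcription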
[15] = molecular target: Streptavidin (Streptomyces avidinii) (UniProt P22629); assay: streptavidin binders on small-molecule microarray, primary screen, artefact control for SMM compound annotation, biophysical, 635/667 nm fluorescence (AID 1147); conditions: streptavidin binding, higher = more signal;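 further: signal reflects streptavidin binding to arrayed compounds as a control protein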
Sequence of Streptavidin (Streptomyces avidinii) (P22629 whole entry, looked up): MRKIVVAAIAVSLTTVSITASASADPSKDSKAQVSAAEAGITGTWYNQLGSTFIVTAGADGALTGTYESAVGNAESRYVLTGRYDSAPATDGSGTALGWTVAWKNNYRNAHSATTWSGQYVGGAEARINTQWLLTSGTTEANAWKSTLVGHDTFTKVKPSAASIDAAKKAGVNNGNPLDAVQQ

[16] = small-molecule binders of probe aInhba, primary screen, biochemical, small-molecule microarray, 635/667 nm fluorescence (AID 1148); conditions: higher = more signal;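 further: score merges 667nm spot fluorescence with signal-to-noise for antibody binding to printed compounds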
Torsin-1A (Homo sapiens) [17] = molecular target: Torsin-1A (Homo sapiens) (UniProt O14656); assay: torsin A binders from cell lysate, primary screen, small-molecule microarray, wild-type, 635/667 nm (AID 1149); conditions: COS7 hTOR1A-WT lysate, 635 nm fluorescence, higher = more signal
Sequence of Torsin-1A (Homo sapiens) (O14656 whole entry, looked up): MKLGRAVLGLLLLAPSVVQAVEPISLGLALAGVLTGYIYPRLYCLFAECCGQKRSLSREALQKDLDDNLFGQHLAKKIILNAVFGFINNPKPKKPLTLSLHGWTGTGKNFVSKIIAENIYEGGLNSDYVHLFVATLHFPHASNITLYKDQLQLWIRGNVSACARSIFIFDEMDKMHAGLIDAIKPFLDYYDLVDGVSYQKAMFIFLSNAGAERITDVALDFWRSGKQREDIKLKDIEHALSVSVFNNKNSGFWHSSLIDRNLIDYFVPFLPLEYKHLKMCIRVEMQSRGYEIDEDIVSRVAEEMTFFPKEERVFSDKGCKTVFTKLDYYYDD

Torsin-1A (Homo sapiens) [18] = molecular target: Torsin-1A (Homo sapiens) (UniProt O14656); assay: small-molecule binders of mutant TOR1A in lysate, primary screen, cell lysate, small-molecule microarray, COS7 lysate, 635/667 nm fluorescence (AID 1150); conditions: COS7 hTOR1A mutant lysate, 635 nm fluorescence, higher = more signal;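 further: score pools 667 nm emission and signal to noise measuring lysate protein binding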
[19] = tested on: Sonic hedgehog protein (Shh); assay: small-molecule binders of Shh protein, primary screen, biochemical, small-molecule microarray, 635/667 nm fluorescence (AID 1151); conditions: small-molecule microarray binding, 635 nm fluorescence; higher = more signal;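 further: Shh protein binding to compounds spotted on small-molecule microarray slides; score combines spot fluorescence intensity with signal-to-noise across triplicate slides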

| SMILES | composite z-score [1] | composite z-score [2] | composite z-score [3] | composite z-score [4] | composite z-score [5] | composite z-score [6] | z-score [7] | composite z-score (Lefty1) | composite z-score [8] | z-score [9] | composite z-score [10] | z-score [11] | z-score [12] | z-score [13] | z-score [14] | composite z-score [15] | composite z-score [16] | composite z-score (Torsin-1A (Homo sapiens) [17]) | composite z-score (Torsin-1A (Homo sapiens) [18]) | composite z-score [19] |
| --- | --- | --- | --- | --- | --- | --- | --- | --- | --- | --- | --- | --- | --- | --- | --- | --- | --- | --- | --- | --- |
| C=C(C(=O)CC[C@@H](OC(=O)c1ccccc1-c1ccccc1C(=O)O)c1ccc(CO)o1)C(C)C | 0.546 | 0.434 | -0.304 | 0.876 | 1.39 | 1.76 | 0.475 | 1.51 | 0.707 | -3.22 (inactive) | 0.389 | -0.115 (inactive) | -0.306 (inactive) | 1.47 (inactive) | 1.73 (inactive) | -0.539 | 0.0051 | 1.28 | 0.317 | 1.65 |
| O=C1OC[C@@H](c2ccccc2)n2cc(/C=C/c3ccccc3)cc21 | 0.353 | -0.58 | -0.102 | 0.5 | -0.324 | -0.574 | -0.512 | -0.0599 | -0.328 | 0.287 (inactive) | 0.044 | -4.14 (inactive) | 0.927 (inactive) | 9.55 (active) | -0.54 (inactive) | 0.723 | -0.0933 | -1.43 | -0.565 | 0.319 |
| COc1cccc(C)c1NC(=O)O[C@H]1[C@H](OC(=O)Nc2ccccc2-c2ccccc2)[C@@H](OC(=O)Nc2ccccc2-c2ccccc2)[C@@H](OC)O[C@@H]1CO | 1 | 1.25 | 1.29 | 1.02 | 1.27 | 0.317 | -0.158 | 0.719 | 0.55 | -0.742 (inactive) | 0.933 | -5.6 (inactive) | -0.325 (inactive) | 1.13 (inactive) | -1.05 (inactive) | 1 | 0.179 | 0.631 | 1.23 | 0.457 |
| [N-]=[N+]=NCc1ccccc1C[C@@]1(C(=O)NCCN2CCOCC2)N=C(c2ccc(OCCCO)cc2)O[C@@H]1c1ccccc1 | 1.42 | 1.18 | 0.444 | 0.947 | 1.23 | -0.426 | 1.44 | 0.573 | 0.639 | -1.04 (inactive) | 0.366 | -3.38 (inactive) | 0.505 (inactive) | 2.72 (inactive) | 0.847 (inactive) | 1.11 | 0.302 | 0.271 | 0.57 | 0.34 |
| COC(=O)C1=CC(c2ccc(CO)cc2)=CC(C2CC2)N(Cc2cc3c(cc2Br)OCO3)C=C1C(=O)OC (stereo not given) | 2.85 | 1.19 | 0.833 | 0.879 | 0.62 | 0.907 | 0.835 | 0.413 | 1.06 | -0.817 (inactive) | 0.92 | -3.35 (inactive) | 0.754 (inactive) | -0.904 (inactive) | -0.5 (inactive) | 1.52 | 0.225 | 0.312 | 0.832 | 1.21 |
| C=CCOC(=O)[C@H]1[C@@H]2C(=O)O[C@@H](c3ccccc3)[C@@H](c3ccccc3)N2[C@@H](c2ccc(OCCOC(=O)[C@H]3C[C@H]4C(=O)NCC(=O)N4[C@H]3c3ccc(O)cc3)cc2)[C@]12C(=O)Nc1ccccc12 | 1.46 | 1.22 | 0.402 | 0.961 | 1.44 | 1.46 | -1.62 | 1.26 | 0.543 | 0.207 (inactive) | 0.592 | -0.525 (inactive) | -0.799 (inactive) | -1.08 (inactive) | -0.306 (inactive) | 0.341 | 0.615 | 0.603 | 1.14 | 2.22 |
| CC(C)[Si]1(C(C)C)OCc2cc(-c3ccc(-c4ccc(Cl)c(Cl)c4)o3)nc(-c3ccc(Oc4ccccc4)cc3)c21 | -0.768 | -1.88 | -0.0554 | -1.02 | -1.21 | -1.57 | 0.229 | -1.34 | -0.0312 | 0.586 (inactive) | -0.615 | -0.558 (inactive) | 0.457 (inactive) | 0.251 (inactive) | -0.835 (inactive) | -0.767 | -0.382 | -1.33 | -2.07 | -0.976 |
| COC(=O)[C@H]1N=C(c2ccc(OCCCO)cc2)O[C@H]1c1ccccc1N=[N+]=[N-] | 0.608 | 1.16 | 2.19 | 0.936 | 0.562 | -0.0231 | -0.512 | -0.401 | 0.733 | -19.2 (active) | 0.563 | -2.38 (inactive) | -0.17 (inactive) | 1.18 (inactive) | 0.226 (inactive) | 0.489 | 0.317 | 0.698 | 0.175 | -0.207 |
| CC(C)(C)OC(=O)CC[C@@]1(C(N)=O)N=C(c2ccc(OCCCO)cc2)O[C@@H]1c1ccccc1CN=[N+]=[N-] | 3.46 | 1.13 | 0.177 | 0.524 | 1.34 | 1.34 | -0.332 | -0.721 | 0.68 | -1.79 (inactive) | 1.07 | -0.57 (inactive) | 0.938 (inactive) | 0.171 (inactive) | 0.638 (inactive) | -0.0644 | 0.278 | 0.612 | 1.08 | -0.425 |
| COc1cc(Cc2cc3c(c(-c4ccccc4)n2)[Si](C(C)C)(C(C)C)OC3)cc(OC)c1OC | -0.753 | -1.33 | -0.517 | 0.107 | 0.0972 | 0.542 | 0.489 | -0.194 | 0.712 | -0.111 (inactive) | 0.26 | -0.324 (inactive) | -0.546 (inactive) | -0.113 (inactive) | -0.437 (inactive) | 1.89 | 0.161 | -0.226 | -0.141 | 0.143 |
| C=C(CC1([C@@H](NP(=O)(c2ccccc2)c2ccccc2)[C@H]2C[C@@H]2CCCC)CC1)c1cccc(OC)c1 | 1.18 | 0.811 | 0.751 | 0.269 | 0.43 | -0.7 | 0.959 | -0.739 | 0.344 | 2.59 (inactive) | 0.0445 | -1.65 (inactive) | 0.496 (inactive) | 0.0109 (inactive) | 0.276 (inactive) | 0.566 | 0.0227 | -0.547 | -0.302 | -0.836 |
